Screening data (PubChem BioAssay)
DENV2 CPE rescue: inhibitors of DENV2 cytopathic effect, primary screen, cell-based, plate reader, single concentration | actives 1.7% (n = 350,000) | CPE inhibition, % at 9.99 µM | DENV2-infected cells, cytopathic effect rescue; in the data active = CPE inhibition above about 20%, passing the limit was not always enough; inconclusive = no clear call, values can overlap the other calls; tested in BHK-21 cells;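 note: 0% = median of neutral control wells and 100% = median of positive control wells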
RAD52 anneal inh: RAD52 DNA annealing inhibitors, primary screen, biochemical, FRET, single point, set 2. recombinant RAD52 DNA annealing, FRET fluorescence. inhibition, % at 18.7 µM. DNA repair protein RAD52 homolog (Homo sapiens), P43351. actives 0.46% (n = 360,000);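 active = every replicate showing at least 50% inhibition; inconclusive = mean inhibition at least 50% but not in every replicate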
dFosB act: activators of delta FosB homodimer, primary screen, biochemical, fluorescence polarization, TAMRA-CDK5 oligo, single point; Protein FosB (Mus musculus), P13346; activation, % at 25 µM; purified delta FosB; percent of positive-control signal above neutral wells; actives 0.99% (n = 340,000); AID 493131, 2011;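 active = mean activation above about 17%, with every replicate also reaching it, limit read from the data, passing the limit was not always enough; inconclusive = only one of the two conditions met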
RAD54 inh: inhibitors of human RAD54 branch migration, primary screen, biochemical, fluorescence, single point; DNA repair and recombination protein RAD54-like (Homo sapiens), Q92698; RAD54 Holliday junction branch migration, FAM/BHQ fluorescence; inhibition, % at 10.4 µM; actives 0.14% (n = 360,000);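 active = mean normalized replicate activity at least 40 and at least half of replicates scoring 40 or more; inconclusive = only one of the two criteria met; inactive = mean below 40 and under half of replicates reaching 40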;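 note: 0% = median of neutral control wells and 100% = median of positive control wells; inhibitors cause a drop in the FAM fluorescence signal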
GSIS activator: GLuc luminescence reporter in INS-1E cells, primary screen for activators of glucose-dependent secretion of insulin. actives 0.61% (n = 370,000). INS-1E GLuc reporter insulin secretion, 2-3 h. activation, % at 16.6 µM;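 active = lowest replicate activation of at least 40%, so every replicate reaches that level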;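 note: 0% = median of neutral control wells and 100% = median of IBMX positive control wells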
AF4-AF9 inh: inhibitors of AF4 peptide binding to AF9, primary screen, biochemical, AlphaScreen, biotin-AF4 peptide, FLAG-AF9, single point. Protein AF-9 (Homo sapiens), P42568. inhibition, % at 10 µM. actives 0.47% (n = 350,000);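 active = every replicate reaching a set inhibition limit, whatever the replicate mean, cut at about 25% in these data; inconclusive = mean inhibition reaches that limit but some replicates miss it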;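 note: 0% = plate neutral control median and 100% = total signal loss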
Target sequence (P42568 whole entry, looked up): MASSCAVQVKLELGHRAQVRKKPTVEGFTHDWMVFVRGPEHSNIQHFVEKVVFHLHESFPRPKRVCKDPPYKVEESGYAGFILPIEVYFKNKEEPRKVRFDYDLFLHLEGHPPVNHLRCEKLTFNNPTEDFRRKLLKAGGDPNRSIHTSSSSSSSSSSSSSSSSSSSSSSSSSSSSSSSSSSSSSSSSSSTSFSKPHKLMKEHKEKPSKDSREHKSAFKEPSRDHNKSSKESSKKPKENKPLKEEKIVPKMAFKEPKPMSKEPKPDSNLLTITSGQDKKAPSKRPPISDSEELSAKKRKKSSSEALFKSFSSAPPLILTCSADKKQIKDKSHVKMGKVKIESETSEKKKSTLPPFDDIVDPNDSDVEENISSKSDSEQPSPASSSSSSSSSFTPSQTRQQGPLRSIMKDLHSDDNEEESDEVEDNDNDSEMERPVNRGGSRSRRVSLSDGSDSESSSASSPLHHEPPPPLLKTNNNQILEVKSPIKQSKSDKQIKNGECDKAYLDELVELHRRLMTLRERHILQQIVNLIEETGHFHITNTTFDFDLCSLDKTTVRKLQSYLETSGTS
Numbers without * were called inactive; ? = inconclusive; / = no result shown. An excerpt weighted towards active compounds, which were near 3.1% of everything screened.

SMILES | DENV2 CPE rescue | RAD52 anneal inh | dFosB act | RAD54 inh | GSIS activator | AF4-AF9 inh
COc1ccc2c3c(n(C)c2c1)[C@@H](CO)NCC31CCN(Cc2ccccc2Cl)CC1 | 1 | / | / | / | -1 | 2
C[C@@H]1CN([C@@H](C)CO)C(=O)c2cc(NC(=O)c3ccncc3)ccc2O[C@@H](C)CCCCO[C@H]1CN(C)Cc1ccc(C(=O)O)cc1 | -2 | 96* | / | 1 | 19 | -3
CC(O)CNc1nc2sc3c(c2c(=O)n1Cc1ccco1)CCCCC3 (stereo unspecified) | 29* | -7 | -12 | / | -8 | 6
CCNC(=O)C[C@H]1CC[C@H]2[C@H](COc3ccc(NC(=O)Cc4cccs4)cc3C(=O)N2C)O1 | 7 | 9 | / | 3 | 1 | -2
CCCCn1c(N)c(N(CC(C)C)C(=O)C2CCN(S(=O)(=O)c3ccc(Cl)cc3)CC2)c(=O)[nH]c1=O | -3 | -11 | 14 | -5 | -8 | 5
CCSc1nc2sc3c(c2c(=O)n1CC)CC(C)(C)OC3 | / | / | -9 | -1 | / | /
C[C@@H]1CN([C@@H](C)CO)C(=O)c2cc(NC(=O)CCCCCC(=O)Nc3ccccc3N)ccc2O[C@H]1CN(C)S(C)(=O)=O | 17 | 0 | / | / | 21 | -1
CCCCCCSc1cc(-c2nc3cc(C)ccn3c2NCCCC)ccc1OC | 2 | -62 | 0 | -14 | 5 | 17
O=c1c2ccccc2nc(-c2ccco2)n1/N=C/c1ccco1 | / | / | -15 | -10 | 54* | /
C[C@H]1CCCCO[C@H](CN(C)Cc2ccc3c(c2)OCO3)[C@@H](C)CN([C@@H](C)CO)C(=O)c2cc(NS(=O)(=O)c3ccc(Cl)cc3)ccc2O1 | 3 | 55* | / | -6 | -30 | 8
CN(C)CCCN(C(=O)c1ccc(S(=O)(=O)N2CCCCCC2)cc1)c1nc2ccc(F)cc2s1 | 3 | 2 | 0 | 17 | -10 | 13
C[C@H](CO)N1C[C@H](C)[C@H](CN(C)C(=O)c2ccc3c(c2)OCO3)Oc2ncc(C#CCN(C)C)cc2C1=O | 25* | -2 | / | -2 | 4 | -5
C[C@H](CO)N1C[C@H](C)[C@@H](CN(C)CC2CCCCC2)Oc2ccc(NC(=O)CCCN(C)C)cc2CC1=O | 1 | 6 | / | 12 | 4 | 10
CCC(=O)Nc1ccc2c(c1)OC[C@H](C)N(CCc1ccccc1)C[C@@H](C)[C@H](OC)CN(C)C2=O | 1 | -4 | / | -10 | -38 | 4
CCC(=O)N1CC2(C1)[C@@H](c1ccc(-c3ccc(F)cc3)cc1)[C@H](CO)N2C(=O)CC | 27* | -13 | / | / | 1 | -2
C[C@@H]1CN([C@H](C)CO)C(=O)c2cc(NS(=O)(=O)c3ccccc3)ccc2O[C@@H]1CN(C)S(=O)(=O)c1cn(C)cn1 | -8 | -13 | / | 4 | 6 | -2
C[C@@H]1CN([C@@H](C)CO)S(=O)(=O)c2ccc(-c3cccc(F)c3)cc2O[C@H]1CN(C)C(=O)c1cccc(F)c1 | ? | -9 | / | -4 | -10 | 2
COc1ccc(-c2ccc([C@@H]3[C@@H](CO)N(C(=O)NC4CCCC4)[C@H]3C#N)cc2)cc1 | 22* | -1 | / | -20 | 10 | -17
C/C=C/[C@@H](CC(=O)N1Cc2ccccc2C[C@H]1CO)[Si](C)(C)c1ccc(OC)cc1 | 39* | 8 | / | -8 | / | 0
CN1CCN(/N=C/c2c3ccccc3c(Cl)c3ccccc23)CC1 | 6 | 6 | 5 | / | 9 | 25*
COCCNC(=O)CCCn1c(=O)c2ccccc2n(Cc2ccccc2C#N)c1=O | 8 | -13 | -11 | 3 | 54* | 1
CO[C@H]1CN(C)C(=O)c2cc(NC(=O)NC(C)C)ccc2OC[C@@H](C)N(CCC(F)(F)F)C[C@@H]1C | / | / | / | 7 | -8 | /
COCC1OS(=O)(=O)NC(CC(=O)SC(C)(C)C)C1C (stereo unspecified) | -12 | -9 | 9 | -3 | 7 | -1
